PubChem BioAssay AID1159580 (chemical genetic matrix, 2015)
Screen size: about 5,500 compounds; about 2,000 (36%) were called active. Another 18% or so got no clear call; they are omitted. No stated cut-off is given here; in the data, active means normalized growth mostly below about 0.91 (no sharp cut-off); inconclusive means no clear call, values can overlap the other calls; inactive means mostly above about 0.92. The list shows a part of the results.

Assay: chemical genetic growth profiling, strain panel (AID 1159580);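 further: tested at 20 µM; growth read once vehicle control cultures reached saturation at 30 °C; 1 = growth at the plate median or of vehicle wells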
Conditions: S. cerevisiae deletion strains, growth OD

Measured: normalized growth

CC(C)C(C)/C=C/C(C)[C@H]1CCC2C3=CCC4CC(=O)CC[C@]4(C)C3CC[C@@]21C (some centres not stated)
inactive: locus YAL013W, strain DEP1, stronger effect = lower value 1.04 | locus YAL021C, strain ccr4, stronger effect = lower value 0.999 | locus YAL026C, strain drs2, stronger effect = lower value 1 | locus YAL030W, strain snc1, stronger effect = lower value 1 | locus YBL061C, strain skt5, stronger effect = lower value 1 | locus YBR009C, strain hhf1, stronger effect = lower value 0.981 | locus YBR021W, strain FUR4, stronger effect = lower value 1 | locus YBR023C, strain chs3, stronger effect = lower value 0.995 | locus YBR171W, strain sec66, stronger effect = lower value 0.986 | locus YBR229C, strain ROT2, stronger effect = lower value 1.02 | locus YBR231C, strain swc5, stronger effect = lower value 1.03 | locus YBR279W, strain paf1, stronger effect = lower value 1 | locus YCL011C, strain gbp2, stronger effect = lower value 1.01 | locus YCL016C, strain dcc1, stronger effect = lower value 1.01 | locus YCL029C, strain bik1, stronger effect = lower value 1.02 | locus YCL061C, strain MRC1, stronger effect = lower value 1.01 | locus YCL069W, strain vba3, stronger effect = lower value 0.996 | locus YCR088W, strain abp1, stronger effect = lower value 1 | locus YDL005C, strain med2, stronger effect = lower value 1 | locus YDL035C, strain GPR1, stronger effect = lower value 0.992 | locus YDL040C, strain nat1, stronger effect = lower value 1 | locus YDL074C, strain BRE1, stronger effect = lower value 1 | locus YDL101C, strain DUN1, stronger effect = lower value 1.01 | locus YDL185W, strain tfp1, stronger effect = lower value 1.01 | locus YDL192W, strain arf1, stronger effect = lower value 0.996 | locus YDR001C, strain nth1, stronger effect = lower value 1 | locus YDR069C, strain doa4, stronger effect = lower value 0.997 | locus YDR101C, strain arx1, stronger effect = lower value 1.03 | locus YDR137W, strain rgp1, stronger effect = lower value 0.927 | locus YDR150W, strain NUM1, stronger effect = lower value 1.02 | locus YDR159W, strain sac3, stronger effect = lower value 1 | locus YDR162C, strain NBP2, stronger effect = lower value 0.97 | locus YDR195W, strain ref2 0.928 | locus YDR297W, strain sur2, stronger effect = lower value 1 | locus YDR318W, strain mcm21, stronger effect = lower value 1.01 | locus YDR334W, strain swr1, stronger effect = lower value 1 | locus YDR335W, strain msn5, stronger effect = lower value 1.01 | locus YDR388W, stronger effect = lower value 1.01 | locus YDR392W, strain spt3, stronger effect = lower value 0.941 | locus YDR502C, strain sam2, stronger effect = lower value 0.999 | locus YEL003W, strain gim4, stronger effect = lower value 1.01 | locus YEL037C, strain rad23, stronger effect = lower value 1 | locus YEL061C, strain CIN8 (second series), stronger effect = lower value 1.01 | locus YEL061C, strain CIN8, stronger effect = lower value 1.01 | locus YER015W, strain faa2, stronger effect = lower value 1 | locus YER016W, strain bim1, stronger effect = lower value 1 | locus YER110C, stronger effect = lower value 1.01 | locus YER111C, strain swi4, stronger effect = lower value 1 | locus YER155C, strain BEM2 (second series), stronger effect = lower value 0.984 | locus YER155C, strain BEM2, stronger effect = lower value 1.03 | locus YER167W, strain BCK2, stronger effect = lower value 1.03 | locus YFR010W, strain ubp6, stronger effect = lower value 1.01 | locus YGL078C, strain dbp3, stronger effect = lower value 0.98 | locus YGL086W, strain mad1, stronger effect = lower value 1 | locus YGL167C, strain pmr1, stronger effect = lower value 0.995 | locus YGL173C, strain kem1, stronger effect = lower value 0.995 | locus YGL227W, strain vid30, stronger effect = lower value 1 | locus YGL240W, strain doc1, stronger effect = lower value 0.999 | locus YGL248W, strain PDE1, stronger effect = lower value 1.01 | locus YGL253W, strain hxk2, stronger effect = lower value 1.01 | locus YGR078C, strain PAC10, stronger effect = lower value 1.01 | locus YGR135W, strain pre9, stronger effect = lower value 1 | locus YGR252W, strain gcn5, stronger effect = lower value 0.985 | locus YHR013C, strain ard1, stronger effect = lower value 0.968 | locus YHR027C, strain rpn1, stronger effect = lower value 1.01 | locus YHR030C, strain SLT2, stronger effect = lower value 1.03 | locus YHR079C, strain IRE1 (second series), stronger effect = lower value 1.01 | locus YHR094C, strain hxt1, stronger effect = lower value 1.02 | locus YHR129C, strain ARP1, stronger effect = lower value 1.02 | locus YHR142W, strain chs7, stronger effect = lower value 1 | locus YHR200W, strain rpn10, stronger effect = lower value 1.01 | locus YIL066C, strain RNR3, stronger effect = lower value 1.01 | locus YIL073C, strain SPO22, stronger effect = lower value 1.02 | locus YIL125W, strain kgd1, stronger effect = lower value 1.01 | locus YIR030C, strain dcg1, stronger effect = lower value 1.02 | locus YJL092W, strain hpr5, stronger effect = lower value 1.01 | locus YJL095W, strain BCK1 (second series), stronger effect = lower value 1.01 | locus YJL095W, strain BCK1, stronger effect = lower value 1.02 | locus YJL115W, strain asf1, stronger effect = lower value 0.99 | locus YJL129C, strain trk1, stronger effect = lower value 0.998 | locus YJL134W, strain LCB3, stronger effect = lower value 1.02 | locus YJL154C, strain vps35, stronger effect = lower value 1.01 | locus YJL164C, strain tpk1, stronger effect = lower value 0.998 | locus YJL166W, strain qcr8, stronger effect = lower value 1.01 | locus YJL168C, strain set2, stronger effect = lower value 1 | locus YJL187C, strain SWE1 (second series), stronger effect = lower value 1.01 | locus YJL187C, strain SWE1, stronger effect = lower value 1 | locus YJR043C, strain POL32, stronger effect = lower value 1.02 | locus YJR075W, strain HOC1, stronger effect = lower value 1.03 | locus YKL009W, strain mrt4, stronger effect = lower value 0.95 | locus YKL068W, stronger effect = lower value 1.01 | locus YKL085W, strain MDH1 (second series), stronger effect = lower value 1.02 | locus YKL085W, strain MDH1, stronger effect = lower value 1.02 | locus YKL160W, strain elf1, stronger effect = lower value 1.01 | locus YKR001C, strain vps1, stronger effect = lower value 1.01 | locus YKR026C, strain gcn3, stronger effect = lower value 0.971 | locus YKR091W, strain srl3, stronger effect = lower value 1.01 | locus YLL001W, strain dnm1, stronger effect = lower value 0.997 | locus YLL026W, stronger effect = lower value 1 | locus YLL041C, strain sdh2, stronger effect = lower value 1 | locus YLR027C, strain aat2, stronger effect = lower value 1.01 | locus YLR039C, strain RIC1, stronger effect = lower value 0.968 | locus YLR058C, strain SHM2, stronger effect = lower value 1.02 | locus YLR102C, strain apc9, stronger effect = lower value 1.01 | locus YLR221C, strain rsa3, stronger effect = lower value 1.01 | locus YLR258W, strain gsy2, stronger effect = lower value 1 | locus YLR262C, strain YPT6 (second series), stronger effect = lower value 0.895 | locus YLR262C, strain YPT6, stronger effect = lower value 0.952 | locus YLR268W, strain sec22, stronger effect = lower value 1 | locus YLR320W, strain mms22, stronger effect = lower value 0.965 | locus YLR330W, strain CHS5, stronger effect = lower value 1.03 | locus YLR342W, strain FKS1 (second series), stronger effect = lower value 1.03 | locus YLR342W, strain FKS1, stronger effect = lower value 1 | locus YLR357W, strain rsc2, stronger effect = lower value 0.978 | locus YLR370C, strain arc18, stronger effect = lower value 0.998 | locus YLR371W, strain rom2, stronger effect = lower value 1.01 | locus YLR384C, strain iki3, stronger effect = lower value 0.997 | locus YLR418C, strain cdc73, stronger effect = lower value 1.03 | locus YML016C, strain PPZ1, stronger effect = lower value 1.02 | locus YML032C, strain rad52, stronger effect = lower value 1 | locus YML120C, strain ndi1, stronger effect = lower value 1.01 | locus YML124C, strain tub3, stronger effect = lower value 1.02 | locus YMR058W, strain fet3, stronger effect = lower value 1.01 | locus YMR078C, strain ctf18, stronger effect = lower value 1.02 | locus YMR125W, strain sto1, stronger effect = lower value 1.01 | locus YMR129W, stronger effect = lower value 0.999 | locus YMR205C, strain PFK2, stronger effect = lower value 0.976 | locus YMR223W, strain ubp8, stronger effect = lower value 0.986 | locus YMR231W, strain pep5, stronger effect = lower value 0.999 | locus YMR307W, strain GAS1, stronger effect = lower value 1.2 | locus YNL067W, strain RPL9B, stronger effect = lower value 1.02 | locus YNL071W, strain lat1, stronger effect = lower value 1.01 | locus YNL209W, strain ssb2, stronger effect = lower value 1.01 | locus YNL233W, strain BNI4, stronger effect = lower value 1.03 | locus YNL248C, strain rpa49, stronger effect = lower value 0.995 | locus YNL250W, strain rad50, stronger effect = lower value 1.01 | locus YNL271C, strain bni1, stronger effect = lower value 1 | locus YNL298W, strain CLA4, stronger effect = lower value 0.991 | locus YNL307C, strain MCK1, stronger effect = lower value 1.02 | locus YNL322C, strain KRE1 (second series), stronger effect = lower value 0.996 | locus YNR049C, strain mso1, stronger effect = lower value 1 | locus YNR052C, strain pop2, stronger effect = lower value 0.971 | locus YOL012C, strain htz1 1.52 | locus YOL147C, strain pex11, stronger effect = lower value 1.01 | locus YOR001W, strain rrp6, stronger effect = lower value 1 | locus YOR061W, strain CKA2, stronger effect = lower value 1.02 | locus YOR069W, strain VPS5, stronger effect = lower value 1.02 | locus YOR070C, strain gyp1, stronger effect = lower value 1 | locus YOR080W, strain dia2, stronger effect = lower value 1 | locus YOR083W, strain WHI5, stronger effect = lower value 1.01 | locus YOR106W, strain vam3, stronger effect = lower value 0.995 | locus YOR136W, strain idh2, stronger effect = lower value 1 | locus YOR144C, strain elg1, stronger effect = lower value 1.01 | locus YOR184W, strain ser1, stronger effect = lower value 1 | locus YOR265W, strain rbl2, stronger effect = lower value 0.999 | locus YOR270C, strain vph1, stronger effect = lower value 1.04 | locus YOR290C, strain snf2, stronger effect = lower value 0.936 | locus YOR316C, strain cot1, stronger effect = lower value 1.01 | locus YPL051W, strain arl3, stronger effect = lower value 1.03 | locus YPL078C, strain atp4, stronger effect = lower value 1 | locus YPL106C, strain sse1, stronger effect = lower value 1.01 | locus YPL240C, strain hsp82, stronger effect = lower value 0.998 | locus YPR119W, strain clb2, stronger effect = lower value 1.02 | locus YPR141C, strain kar3, stronger effect = lower value 1.01 | locus YPR163C, strain tif3, stronger effect = lower value 1.01 | locus YPR167C, strain met16, stronger effect = lower value 1.01 | strain wtn01, stronger effect = lower value 0.991
